Screening data from PubChem BioAssay.
Most compounds without a hit are left out; they make up all but 2.4% or so of the library.
TLR4 MyD88 comp: inhibitors of human TLR4-MyD88 binding; O00206+Q99836; HeLa CL3-4 TLR4/MyD88 BLA complementation, FRET ratio; inhibition, % at 8.4 µM; 0.18% of 200,000 active; in the data active means inhibition above about 25%
HSF1 inhib: HSF1 inhibition. 0.77% of 300,000 active. AID 2098. activity change, negative = inhibition, % at 7.5 µM (by protocol). NIH3T3-HGL HSE-luciferase, MG132-induced, luminescence 8 h; hits give low values;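 active means more than half of replicate wells show activity change below -50%, luminescence cut by over half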;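 further: luciferase reports HSF-1 transcriptional activity via heat shock element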
NOD2-RIPK2 inh: NOD2-RIPK2 protein interaction inhibition | AID 624267 | 0.38% of 360,000 active | inhibition, % at 4.98 µM | CHO BLA complementation NOD2-RIPK2, CCF4 ratio; in the data active means inhibition above about 21%
TLR9-MyD88 block: blocks human TLR9 binding to MyD88 | Q9NR96+Q99836 | CHO BLA complementation TLR9-MyD88, CCF4 FRET ratio | inhibition, % at 4.98 µM | 0.21% of 340,000 active | AID 504734;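 active means inhibition above the mean over all tested compounds plus 3 SD, cut at about 21% in these data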
HSF1 activator: increases HSF-1 driven luciferase reporter signal | AID 504408 | 1.7% of 300,000 active | NIH3T3-HGL HSF-1 luciferase reporter, MG132, 8 h; 100% = twice DMSO control signal | activation, % at 9 µM;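 active means mean replicate activation of at least 50% with a set share of replicates each reaching 50%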
Of the large screens only hits and unclear results are named; the others gave an inactive call.

CS(=O)(=O)c1nc(S(=O)(=O)c2ccc(Cl)cc2)c(N2CCN(CCO)CC2)s1	none (no result: TLR4 MyD88 comp)
CCN(C(=O)CCNC(=O)Cn1cnc2ccccc2c1=O)c1ccccc1F	none (no result: TLR4 MyD88 comp)
CCN(CC(=O)NCC(=O)Nc1ccc(Br)cc1C)Cc1ccccc1	none (no result: TLR4 MyD88 comp)
COc1ccc(C)cc1NC(=O)n1ncc2c(C)cccc21	none (no result: TLR4 MyD88 comp)
COc1cc(C2NC(=S)NC(C)=C2C(=O)Nc2ccc(C)cc2)ccc1O (centres undefined)	HSF1 activator 84
COc1cc(C2CC(c3cccs3)=NN2C(=O)CCl)ccc1OC(F)F (centres undefined)	HSF1 inhib -67.1 (no result: TLR4 MyD88 comp)
CC(C)(O)CN(C(=O)c1ccc([N+](=O)[O-])cc1)C1CCCC1	none (no result: TLR4 MyD88 comp, HSF1 inhib, HSF1 activator)
N#CCc1c(C#N)c(N)nc(N2CCN(S(=O)(=O)c3ccccc3)CC2)c1C#N	HSF1 activator 85.8
CCOC(=O)C1CCCN(C(=O)Cn2ncc3c([nH]c4ccc(C)cc43)c2=O)C1 (centres undefined)	none (no result: TLR4 MyD88 comp)
CCn1cc(C(=O)N2CCCC(CO)(Cc3ccccc3C)C2)cn1 (centres undefined)	none (no result: TLR4 MyD88 comp)
O=C(CSc1nc2ccccc2c(=O)n1-c1ccc(F)cc1)Nc1ccc(Cl)c(S(=O)(=O)N2CCOCC2)c1	none
Cc1c(C(=O)NCC2CCCO2)oc2ccc(Br)cc12 (centres undefined)	none (no result: TLR4 MyD88 comp)
Cc1ccc(OCc2nc(-c3ccccn3)no2)cc1	HSF1 activator 63.0
CCCN(CCC)Cc1cc(=O)oc2cc(C)c(C)cc12	none (no result: TLR4 MyD88 comp, HSF1 inhib, TLR9-MyD88 block, HSF1 activator)
O=C1N=C(N2C=CC(=C3C=CNC=C3)C=C2)/C(=C/N=NC(=O)c2ccccc2O)S1	none (no result: TLR4 MyD88 comp)
COCCn1c(SCc2ccc(Cl)cc2)nc2c1c(=O)[nH]c(=O)n2C	HSF1 activator 58 (no result: TLR4 MyD88 comp)
O=c1c2ccccc2c(C=Nc2ccc(O)cc2)c(O)n1Cc1ccccc1	HSF1 activator 79.1 (no result: TLR4 MyD88 comp)
Cc1ccc(NC(=O)COC(=O)C2CC3C=CC2C3)cc1S(=O)(=O)N1CCCCC1 (centres undefined)	HSF1 activator 63
CC1(C)CC(=O)C(CCC(=O)c2ccccc2)C(C)(C)N1 (centres undefined)	HSF1 inhib -85.9
COc1ccc(N(CC(=O)NCCC2=CCCCC2)S(=O)(=O)c2ccccc2)cc1OC	none
CCOC(=O)c1snc(-c2ccc(F)cc2)c1N	HSF1 activator 58.7
CCN(CC)S(=O)(=O)c1cc(NC(=O)c2ccc3c(c2)NC(=O)C(C)S3)ccc1C (centres undefined)	none (no result: TLR4 MyD88 comp, HSF1 inhib, HSF1 activator)
O=[N+]([O-])c1ccc(Sc2ccccc2)nc1	HSF1 activator 53
CCc1ccccc1NC(=O)COc1cccc2ccc(C)nc12	HSF1 inhib -77.4
Cc1cccc(C(=O)Nc2cccc(-c3cnc4ccccc4n3)c2)c1	none
CSc1ncc(C(=O)Nc2cccnc2)c(C(F)(F)F)n1	HSF1 inhib -79 (no result: TLR4 MyD88 comp)
CC(C)N1CCN(c2ccncc2S(=O)(=O)N2CCCCC2)CC1	none (no result: TLR4 MyD88 comp, HSF1 inhib, HSF1 activator)
COC(=O)c1ccccc1NC(=O)CCCOc1cc(=O)n(C)c2ccccc12	none (no result: TLR4 MyD88 comp, HSF1 inhib, TLR9-MyD88 block, HSF1 activator)
CCOC(=O)Nc1ccc2c(c1)Sc1ccccc1N2C(=O)CCN1CCOCC1	HSF1 activator 63.0
CCc1ccc(NC(=O)c2cnn(-c3ccccc3)c2C2CCNCC2)cc1	none
CCN1C(=O)/C(=C\N2CCCCCC2)SC1=S	HSF1 activator 67
Cc1nc([N+](=O)[O-])c(Br)n1CC(=O)c1ccc2ccccc2c1	NOD2-RIPK2 inh 22, HSF1 activator 159
O=C(CCn1c(=S)oc2ccccc21)NC1CCCCCC1	HSF1 inhib -71 (no result: TLR4 MyD88 comp)
c1ccc(-c2noc(-c3ccc4ccccc4c3)n2)nc1	HSF1 inhib -78.0
O=S1(=O)N[C@H](Cc2ccccc2)COc2cc(N3CCC[C@@H]3CO)ccc21	none (no result: TLR4 MyD88 comp, HSF1 inhib, TLR9-MyD88 block, HSF1 activator)
CCOc1ccc(N2CC(C(=O)Nc3ccc4c(c3)OCCO4)CC2=O)cc1 (centres undefined)	HSF1 inhib -65 (no result: TLR4 MyD88 comp)
Nc1c(C(=O)Nc2ccccc2Cl)nnn1-c1ccc2c(c1)OCCO2	HSF1 activator 58 (no result: TLR4 MyD88 comp)
O=C(O)c1ccc(NC2=C/C(=N/S(=O)(=O)c3ccccc3)c3ccccc3C2=O)cc1	none (no result: HSF1 inhib, HSF1 activator)
CCOC(=O)N1CCN(C(=O)c2cc(-c3ccc(OCC)cc3)nc3ccccc23)CC1	HSF1 activator 79
CCOC(=O)C(=Cc1ccc(Br)cc1)C(=O)OCC	HSF1 activator 148.3 (no result: TLR4 MyD88 comp)
COc1ccc(N(CC(=O)Nc2cccc(C(=O)O)c2)S(=O)(=O)c2c(C)noc2C)cc1	none (no result: HSF1 inhib, HSF1 activator)
CCOC(=O)[C@]12CCCC=C1N(Cc1ccccc1)C(=O)[C@H](CC(=O)N1CCCC1)C2	none (no result: TLR4 MyD88 comp, HSF1 inhib, TLR9-MyD88 block, HSF1 activator)
Cc1cc(C(=O)O)cc(S(=O)(=O)Nc2c(C)nn(C)c2C)c1C	none (no result: TLR4 MyD88 comp, HSF1 inhib, HSF1 activator)
COc1ccc(C2N(C(C)=O)CCCN2S(=O)(=O)c2ccc(C)cc2)cc1 (centres undefined)	none (no result: TLR4 MyD88 comp)
